The whole screen tested about 150,000 compounds, of which about 540 (0.36%) showed an effect of 50% or more. Only a selection was taken, and strong results are over-represented in it overall.

Here are results for twelve molecules from ChEMBL document CHEMBL5308541, “MAIP: An Open-Source Tool to Enrich High-Throughput Screening Output and Identify Novel, Druglike Molecules with Antimalarial Activity” (ACS Med Chem Lett, 2023).

For the test, the system named is Plasmodium falciparum. Description: Primary screen in NF54 nanoGlo assay, in single point, at 2uM, 72h; a lower Z score goes with more inhibition. Type of test: functional, Erythrocyte. The conditions noted are these: timepoint 72 hour.
In the case of `CC(C)(C)c1ccc(CNC[C@H](O)c2ccc(F)cc2F)cc1`, the % Inhibition – broadly, the relative decrease from the control value, in per cent – turned out to be 94% and the Z score is given as -16.43.

On to `CC(C)c1nc(N2CCC[C@@]3(CCNC3)C2)c2cc[nH]c2n1`, for which the “% Inhibition” value is recorded as 2% and the Z score was -0.48.

Take `c1ccc(-c2cncnc2N2CC[C@]3(CCNC3)C2)cc1`: the “% Inhibition” value is -14% and the Z score is given as 2.09.

As for `CN(C)CC12CNCC1CN(c1ccnc3cc(Cl)ccc13)C2` (centres undefined), the “% Inhibition” value was found to be 97% and the Z score is listed as -19.2.

For `Fc1ccc(N2CC[C@H](CN3CCC(c4c[nH]c5ccccc45)(c4c[nH]c5ccccc45)CC3)C2)cc1`, the “% Inhibition” value amounted to 95% and the Z score is listed as -18.87.

As for `CCc1nnc(NCc2ccc(C)nc2N2CCCC2)nc1CC`, the “% Inhibition” value was -19% and the Z score was 2.94.

Consider `Cc1ccc(CNc2ncnc(N)c2Cl)c(N2CCCC2)n1`, for which the “% Inhibition” value came out at 50% and the Z score is -8.64.

On to `Cc1ccc([C@@H](O)CNCc2cc(O)cc(Cl)c2)cc1`, for which the “% Inhibition” value worked out at 7% and the Z score was -1.59.

Take `O[C@@H](CNCc1ccc2c(c1)CCO2)c1ccc(F)c(F)c1`: the “% Inhibition” value worked out at 72% and the Z score is -12.64.

Regarding `Fc1ccc(C2=CCN(C[C@@H]3CCCN4CCCC[C@H]34)CC2)cc1`, the “% Inhibition” value turned out to be 0% and the Z score is given as -0.03.

As to `CN1CCN(c2ccc(C(F)(F)F)cc2NCc2cnc[nH]2)CC1`, the “% Inhibition” value is on record as 52% and the Z score is reported as -7.95.

For `Clc1ccc(CNCCN2CCC3(C2)OCCO3)c2ncccc12`, the “% Inhibition” value was -1% and the Z score is recorded as 0.17.
